A selection: hits, their analogues and other compounds. The true share with any hit is near 20%.
Pf growth 96h = Primary qHTS for delayed death inhibitors of the malarial parasite plastid, 96 hour incubation; P. falciparum luciferase reporter growth, 96 h; Potency, µM (doses to about 28.7 µM), without a hit: top-dose activity change, negative = inhibition, actives largely listed as inhibitors; 320,000 compounds, 6.9% hits; further: potency means the concentration at half of the fitted maximal effect; on the % scale 0 is the no-effect control and ±100 the full control effect
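Delayed-death screen, second-generation endpoint: infected erythrocytes, 2% hematocrit, 0.05% parasitemia final; 96 hours at 37 C, 5% CO2; luciferase detection reagent; luminescence decrease equals reduced growth.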
HCMV inh = qHTS Assay for inhibitors of the human cytomegalovirus (HCMV). AID 1259415, 2018. activity change, negative = inhibition, % at 57.5 µM. HFF cells, HCMV-luciferase reporter, 72 h; stronger effect = lower value. 410,000 compounds, 4.5% hits; in the data active means activity change below about -60%; inconclusive means no clear call, values can overlap the other calls; inactive means above about -39%; further: on the % scale 0 is the no-effect control and ±100 the full control effect
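Screen run at 2 compound doses on HFFs infected with reporter HCMV, MOI 1 PFU/cell. Luciferase activity from cell lysates at 72 h post infection gave inhibition relative to buffer-only and Salinomycin wells.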
Shiga toxin inh = A qHTS for Small Molecule Inhibitors of Shiga Toxin; Vero cells, Shiga toxin protein synthesis inhibition reporter; inhibition, % at 38.7 µM; 290,000 compounds, 9.2% hits; in the data active means inhibition mostly above about 28%, no sharp cut-off; inactive means mostly below about 43%; further: 0% is about no effect
CHX counter = Cycloheximide Counterscreen for Small Molecule Inhibitors of Shiga Toxin | max response, % | cell reporter, cycloheximide protein synthesis inhibition counterscreen | 300,000 compounds, 12% hits; in the data active means max response mostly above about 13%, no sharp cut-off; inactive means mostly below about 14%; further: read at 38.3 µM for the half of the compounds with a filed dose; 0% is about no effect
Pf growth 48h = Primary qHTS for delayed death inhibitors of the malarial parasite plastid, 48 hour incubation. P. falciparum luciferase growth in erythrocytes, 48 h. Potency, µM (top dose mostly 28.7 µM), for inactives: top-dose activity change, negative = inhibition, most hits filed as inhibitors. 310,000 compounds, 5.9% hits. AID 504832, 2011; further: potency means the concentration at half of the fitted maximal effect; on the % scale 0 is the no-effect control and ±100 the full control effect
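Parasite viability was followed by luminescence of a genomically integrated firefly luciferase. Cultures held 0.1% parasitemia at 2% hematocrit (final), incubated under 5% CO2 at 37 C.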
Starred values were filed as active, the others as inactive; ? = inconclusive; . = not tested or not shown. Unless noted, the call rests on the fitted dose curve; in most records, active means well fitted inhibition curve with a large enough effect; inconclusive means small, poorly fitted or top-dose-only effect, or another doubt; inactive means no such curve, though single readings can be large or run the other way.

SMILES	Pf growth 96h	HCMV inh	Shiga toxin inh	CHX counter	Pf growth 48h
CCCS(=O)(=O)c1nc(S(=O)(=O)c2ccc(C)cc2)c(N2CCN(C)CC2)s1	72.1%	?	-6.0	-3.5	-20.4%
O=C(O)CNC(=O)c1ccc(NC(=O)/C(=C/c2cccc([N+](=O)[O-])c2)NC(=O)c2ccco2)cc1	-3.1%	-10.8	-10.7	0.8	-6.2%
COc1cccc(C2C(C(=O)Nc3ccccc3OC)=C(C)Nc3nc4ccccc4n32)c1 (stereo unspecified)	.	-23.0	.	.	.
O=C(CCC1CCCCC1)NCCN1C2=NC[C@@H](Cc3ccccc3)N2C[C@H]1Cc1ccc(O)cc1	2.33µM*	-3.3	-6.9	-0.7	?
O=C(CCc1ccccc1)Nc1cc2c3c(c1)CC(=O)N3CCC2	2.3%	-23.2	.	.	?
Cc1ccc(-n2c(/C=C/c3cc(Br)cs3)nc3ccccc3c2=O)cc1C	.	-21.9	.	.	.
O=C(Nc1ccncc1)c1c(Cl)cccc1Cl	?	-65.8*	-2.5	-2.9	?
COc1cc(CC(=O)OCC(=O)NCC(C)C)cc(OC)c1OC	30.1%	80.9	4.7	-4.0	?
COc1cccc(Nc2sc(C(=O)c3ccc(F)cc3)c(N)c2C(=O)NCc2ccc(C)cc2)c1	.	-62.3*	.	.	.
CCCC(O)(CCC)C(=O)NN(C(=O)OC)c1ccccc1	26.5%	25.3	-9.7	-3.3	4.3%
O=C(NCCCCc1ccccc1)Nc1cccc(F)c1	?	?	47.7*	46.7*	?
CN1CCN(c2ccccc2NC(=O)c2ccc(-c3cccc([N+](=O)[O-])c3)o2)CC1	?	31.0	-4.1	-0.3	10.4µM*
C/C=C(\C)C(=O)NCCN1C2=NC[C@@H](Cc3ccccc3)N2C[C@H]1Cc1ccc(O)cc1	16.7%	-24.9	-8.0	1.4	31.4%
Cc1cc(O)c2c(C)c(CC(=O)N3CCCCC3)c(=O)oc2c1	.	0.6	.	.	.
COc1cc(C(=O)N2CCCCC2c2cc(C(=O)Nc3ccccc3)no2)cc(OC)c1C (stereo unspecified)	.	-26.3	.	.	.
O=C(Nc1cccc([N+](=O)[O-])c1)Nc1cccs1	-6.9%	-32.3	37.2	32.3*	?
COc1ccc(NC(=O)CSc2nnc(NC(=O)Nc3ccccc3)s2)cc1OC	.	28.8	.	.	.
Cc1cccc(C(=O)NNC(=O)C(=O)NC(C)(C)C)c1	?	45.5	20.5	6.4	50.0%
CCCOc1nc2ccccc2cc1/C=C/C(=O)O	?	?	-1.7	1.0	-27.5%
CCN(c1ccc(OC)cc1)S(=O)(=O)c1ccc(-c2cc(C)no2)s1	-18.2%	-75.7*	13.3	0.9	-0.1%
CCN(CC)C1CCN(C(=O)c2cc(COc3ccc(F)cc3Cl)on2)C1 (stereo unspecified)	-28.0%	-2.2	3.3	20.2	-7.0%
COc1ccc(NC(=O)C(=O)NCCN2CCN(C(=O)c3ccco3)CC2)cc1	0.928µM*	-8.5	-4.3	-1.8	9.6%
Cc1ccc(NC(=O)CN2C(=O)CCS(=O)(=O)c3ccccc32)cc1Cl	-13.3%	13.6	-7.8	-2.8	8.9%
COc1ccc(Cc2noc(CN(C)CCN3CCc4ccccc4C3)n2)cc1OC	7.38µM*	-8.0	-2.9	5.6	-69.6%
Cc1cc(=O)n2[nH]c(-c3ccccc3)cc2n1	.	10.6	65.7*	19.7	29.5%
SMILES	Pf growth 96h	HCMV inh	Shiga toxin inh	CHX counter	Pf growth 48h
COc1ccc([C@@H]2Sc3cc(OC)ccc3N(CCN(C(C)C)C(C)C)C(=O)[C@H]2OC(C)=O)cc1	?	11.3	-4.7	-5.6	11.7µM*
CC(C)NS(=O)(=O)c1ccc(NC(=O)C(C)OC(=O)CCCOc2ccccc2)cc1 (stereo unspecified)	23.3%	-2.0	.	.	-4.4%
O=C(N/N=C1\CC2CC=CC12)c1ccc(COc2ccccc2)cc1 (stereo unspecified)	?	8.6	19.6	9.7	-16.9%
O=C(NCC(c1ccco1)N1CCc2ccccc21)C(=O)Nc1ccccc1 (stereo unspecified)	?	-4.1	.	.	1.31µM*
CC1(C)CC(=O)C2=C(C1)OC(N)=C(C#N)C2Cc1ccccc1 (stereo unspecified)	-17.9%	.	-1.3	-0.6	-0.2%
Cc1cc(-c2ccccc2)nc(=O)[nH]1	6.57µM*	17.3	-4.7	-2.4	19.5%
c1ccc2c(c1)nc(Nc1ccc(N3CCCCC3)cc1)c1nncn12	-14.0%	-30.7	10.5	15.2*	-15.9%
CNCc1c(OCc2ccc(F)cc2)ccc2ccccc12	?	5.5	-9.9	3.6	14.7µM*
COC(=O)CC(=O)CSc1nc2c(cc1C#N)CCC2	.	-1.9	54.5*	18.0*	37.0%
COc1cc(Cn2ccnc2)c(OC)cc1Cn1ccnc1	?	61.9	-27.5	-4.5	9.28µM*
CCCSc1ccc(-c2nn(-c3ccccc3)cc2/C=C(/C#N)C(=O)NCCCOC)cc1	3.7µM*	-27.5	-4.7	-2.5	1.2%
COC(=O)C1CCN(C(=O)COC(=O)c2ccc(=O)n(Cc3ccccc3)n2)CC1	10.0%	4.6	.	.	-8.8%
Cc1ccc(-c2nc(-c3ccccn3)no2)cc1	.	-90.6*	-10.5	-9.7	1.2%
COc1cccc(CNC(=S)NC2CCCC2)c1	9.4%	-61.4*	-18.7	11.8	-0.8%
COc1ccc(C)cc1-n1nnnc1SCc1nc2ccccc2s1	90.1%	56.8	129.0*	45.3*	55.9%
CCOC(=O)c1ccc(NC(=O)C2C3C=CC(C3)C2C(=O)O)cc1 (stereo unspecified)	?	35.5	23.5	14.3	56.5%
CCOC(=O)Cc1cc(=O)n2[nH]c(-c3ccc(C)cc3)cc2n1	11.4%	45.3	13.5	-1.2	.
OC[C@@H]1CN(Cc2ccc(F)cc2)C[C@H](n2cnc3c(N4CCOCC4)ncnc32)O1	.	-4.7	.	.	.
CCOC(=O)N1CCC(N(CCOC)C(=O)Nc2ccc(CC)cc2)CC1	7.38µM*	-24.4	5.2	-2.2	-26.0%
CN(C)c1ccc(C(C(=O)NCC2CCCO2)N(C(=O)c2snc(C(N)=O)c2N)c2ccccc2)cc1 (stereo unspecified)	11.4%	7.4	-7.5	-6.5	2.94µM*

Compound activity as filed in PubChem.
